From PubChem BioAssay AID1628 (Sanford-Burnham Center for Chemical Genomics, 2009) come the findings set out here.

SMILES strings stand for the structures. The campaign covered roughly 190,000 compounds. About 930 (0.49%) were called active.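 Rule for the calls: active = z-score of insulin promoter reporter brightness in nuclei below -3 at 5 µM, with at least 500 cells counted; inconclusive = wells with under 500 cells, flagged as toxic or sparse; inactive = the rest.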 The list shows a part of the results. Potency and affinity values are given separately.

This assay can be described thus: decrease of insulin promoter-GFP reporter – imaging, high-content screening, mouse beta cells (AID 1628). Conditions: MIN6 insulin promoter GFP reporter, at 5 µM, active compounds read low.
On to `O=[N+]([O-])c1ccc(NCc2ccccc2)c2nonc12`, for which the z-score was 13.4 (inactive).

For the molecule `c1ccc2c(NC3=NCCS3)cccc2c1`, the z-score is -5.01 (active).

Regarding `CC1CCCC(C2(O)C(=O)Nc3ccccc32)C1=O` (stereo unspecified), the z-score was 5.61 (inactive).

Consider `O=C(O)c1cccc2nc3ccccc3nc12`, for which the z-score is -0.32 (inactive).

With `C=CCN1C(=O)/C(=C/c2ccc(N3CCOCC3)o2)C(=O)NC1=S`, the z-score was 3.53 (inactive).

For the molecule `CCCCCn1c(=O)c(C(=O)Nc2nc3ccccc3[nH]2)c(O)c2ccccc21`, the z-score is -3.26 (active).

For `CN1CC=C2C(C#N)=C(N)C(C#N)(C#N)C(c3ccncc3)C2C1` (stereo unspecified), the z-score was 8.74 (inactive).

Turning to `c1ccc2c(N3CCNCC3)nsc2c1`, the z-score was 3.06 (inactive).

Consider `COc1ccc(CC(=O)N2CCN(C)CC2)cc1`, for which the z-score is 3.53 (inactive).

With `CN1CCN(c2ccc(/C=C3\C(=O)NC(=S)N(c4cccc(Br)c4)C3=O)o2)CC1`, the z-score is 3.97 (inactive).

For `CCC(=O)c1ccc(OC)c(OC)c1`, the z-score was -0.74 (inactive).

Take `O=C(/C=C/c1c[nH]c2ccccc12)c1c(O)n(CCc2ccccc2)c(=O)[nH]c1=O`: the z-score is 16 (inactive).

Consider `CNCCc1c[nH]c2ccccc12`, for which the z-score was -0.16 (inactive).

For the molecule `O=c1cc(C(F)(F)F)c2cc3c4c(c2o1)CCCN4CCC3`, the z-score is 17.3 (inactive).

On to `CN1CCN(c2nc(Cl)ncc2F)CC1`, for which the z-score was 4.91 (inactive).

For `NC(=O)OCCSc1nnc(-c2cccc(C(N)=S)c2)o1`, the z-score is 1.36 (inactive).

As for `Cc1cc([N+](=O)[O-])c2ccccc2[n+]1[O-]`, the z-score is -6.12 (active).

Take `CCCCCCn1c(O)c(C=Nc2ccccc2N2CCOCC2)c(=O)[nH]c1=S`: the z-score was 3.25 (inactive).

On to `Cc1cc(C=C2C(=O)NC(=O)NC2=O)c(C)n1-c1ccncc1`, for which the z-score was 2.32 (inactive).

Regarding `CN1C(=O)C(=Cc2ccc(N3CCCCC3)o2)C(=O)N(C)C1=S`, the z-score is 4.86 (inactive).

As to `O=c1[nH]c(=O)n(-c2ccc(F)cc2)c(O)c1C=Nc1ccccc1N1CCCC1`, the z-score was 4.37 (inactive).

For `Cc1cc2c(C(F)(F)F)cc(=O)oc2c2c1NCCC2`, the z-score is 5.21 (inactive).

Take `Cn1c(=O)c2c(ncn2CCCl)n(C)c1=O`: the z-score is 0.35 (inactive).

As for `CN1C2CCC1CC(=NO)C2`, the z-score was 0.21 (inactive).

As for `COc1ccc(Cl)cc1NC1=NCC(C)S1` (stereo unspecified), the z-score was -4.13 (active).

In the case of `Nc1cc2nc3ccccc3nc2cc1N`, the z-score was 3.68 (inactive).

As to `CC(Cc1ccccc1)NC(=O)CN1CCCC1=O` (stereo unspecified), the z-score was -3.46 (active).

In the case of `CC(C)(C)c1nc(NCc2ccc3c(c2)OCO3)c2nnn(Cc3ccccc3Cl)c2n1`, the z-score is 2.04 (inactive).

For the molecule `O=C1NC(=O)N(c2ccc3c(c2)OCO3)C(=O)/C1=C/c1cccs1`, the z-score is 1.66 (inactive).

For `CCn1nc(/C=C/c2ccccc2)nc2c(=O)n(C)c(=O)nc1-2`, the z-score is -4.69 (active).

On to `CCCCCCn1c(=O)c(C(=O)Nc2ccncc2)c(O)c2ccccc21`, for which the z-score was -5.74 (active).

Take `Cc1ccc(Cn2nnnc2CN2CCC(n3nnc4cc(C(F)(F)F)ccc43)CC2)cc1`: the z-score was -3.36 (active).

In the case of `CCCCc1ccc2[nH]cc(CCN)c2c1`, the z-score was 3.13 (inactive).

Take `CC(C)[C@H]1C(=O)O[C@H](C(C)C)C(=O)N(C)[C@@H](C(C)C)C(=O)O[C@H](C(C)C)C(=O)N(C)[C@@H](C(C)C)C(=O)O[C@H](C(C)C)C(=O)N1C`: the z-score was -4.32 (active).

Regarding `CCC(=NCCc1c[nH]c2ccccc12)c1c(O)n(C)c(=O)n(C)c1=O`, the z-score is -5.98 (active).

As for `COc1ccccc1CN1CCN(C(=O)COc2ccccc2)CC1`, the z-score is -4.58 (active).

Turning to `CCCCCCn1c(O)c(C=NC2CCCCC2N)c(=O)[nH]c1=O` (stereo unspecified), the z-score was -0.8 (inactive).

In the case of `CC1=NCCc2c1[nH]c1ccccc21`, the z-score is -0.55 (inactive).

`Oc1c(Cl)cc(Cl)cc1CN1CCN(Cc2ccccc2)CC1`: the z-score is 2.17 (inactive).

In the case of `CCN(CC)c1ccc(/C=N/c2sc3c(c2C#N)C2CCN3CC2)c(O)c1`, the z-score is 16.8 (inactive).

In the case of `O=C(/C=C/c1ccccc1)NCCc1cnc[nH]1`, the z-score is -0.29 (inactive).

As to `CCCCCn1c(=O)c(C(=O)Nc2cnccn2)c(O)c2ccccc21`, the z-score is -5.71 (active).

Take `CCCCn1c(O)c(C(=O)/C=C/c2c[nH]c3ccccc23)c(=O)[nH]c1=O`: the z-score is 12.4 (inactive).

Regarding `N#Cc1ccccc1Cn1cc(C(=O)c2ccco2)c2ccccc21`, the z-score is -6.56 (active).

Turning to `COc1ccc(OCC(=O)N2CCN(C3CCC(c4ccccc4)CC3)CC2)cc1` (stereo unspecified), the z-score was -4.73 (active).

Turning to `CCc1ccccc1N1C(=O)/C(=C/c2ccc(N3CCN(C)CC3)o2)C(=O)NC1=S`, the z-score is 3.37 (inactive).

In the case of `COc1ccc(-c2cc(-c3ccccc3)[n+](C)c(-c3ccccc3)c2)cc1`, the z-score is -4.19 (active).

As for `O=C1Nc2ccc(Br)cc2C(c2ccccc2Cl)=NC1O` (stereo unspecified), the z-score was -0.25 (inactive).

Regarding `CN1/C(=C\C=C2C(=O)NC(=S)NC2=O)C(C)(C)c2ccccc21`, the z-score was 14.4 (inactive).

As for `CC(=O)OC(C)(C)/C=C/C(=O)[C@](C)(O)[C@H]1[C@H](O)C[C@@]2(C)[C@@H]3CC=C4[C@H](C[C@H](O)C(=O)C4(C)C)[C@]3(C)C(=O)C[C@]12C`, the z-score is -4.32 (active).

Turning to `CC(C)N1CCN(Cc2cccc([N+](=O)[O-])c2)CC1`, the z-score was 2.53 (inactive).
